Screening data (PubChem BioAssay)
This is a sample that favours compounds with a hit; in the whole collection about 1.4% have one here.
RecA intein inh – Mtb RecA intein splicing inhibition. cell-free RecA intein splicing, fluorescence. inhibition, % (no concentration beside the values). actives 0.75% (n = 290,000). AID 2221; in the data active means inhibition above about 30%;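 further: 0% = vehicle wells and 100% = reference inhibitor control wells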
BJeLR viability – BJeLR cell viability loss; BJeLR (HRASV12) viability, CellTiter-Glo ATP luminescence, 48 h; inhibition, % (no concentration beside the values); actives 0.17% (n = 300,000); AID 1554; in the data active means inhibition above about 50%
3CLpro inhibitor – SARS-CoV 3CLpro protease inhibition; recombinant SARS-CoV 3CLpro, quenched FRET peptide cleavage; actives 0.14% (n = 290,000); inhibition, % at 6 µM; AID 1706; in the data active means inhibition above about 12%
PrPC surface inh – reduces human prion protein on the cell surface; cell surface PrPC, TR-FRET read-out; inhibition, % at 13.8 µM; actives 0.43% (n = 370,000); AID 720596; in the data active means inhibition above about 24%; further: 0% = median of the test wells and 100% = reference compound wells
Mtb hypoxia inh – Mtb hypoxia fluorescent reporter inhibition | M. tuberculosis hypoxia-regulated fluorescent reporter, fluorescence | fluorescence inhibition, % (concentration not given with the values) | AID 1159583 | actives 0.1% (n = 300,000); in the data active means fluorescence inhibition mostly above about 23%, no sharp cut-off; inactive means mostly below about 17%
PrP UTR inh – suppresses PrP 5' UTR mRNA reporter expression. cell-based PrP 5' UTR mRNA reporter, plate reader. inhibition, % (concentration not given with the values). actives 0.35% (n = 340,000). AID 488862; in the data active means inhibition above about 52%; further: 0 = median of the neutral control wells
PrPC TRFRET cf – cell surface PrPC inhibition, TR-FRET confirmation; shares compounds with PrPC surface inh; cell surface PrPC level; inhibition, % at 13.8 µM; actives 65% (n = 1,500); AID 743200; in the data active means inhibition above about 25%
LD9 tox – counter-screen for PrPc inhibitors: cytotoxicity in LD9 cells. luminescence viability. actives 29% (n = 1,500). shares compounds with PrPC surface inh. inhibition, % at 13.8 µM; in the data active means inhibition above about 9.5%
* hit, by the source's call; / = no result given.

SMILES	RecA intein inh	BJeLR viability	3CLpro inhibitor	PrPC surface inh	Mtb hypoxia inh	PrP UTR inh	PrPC TRFRET cf	LD9 tox
COC(=O)CC1c2cc(C(F)(F)F)ccc2S(=O)(=O)N1c1ccc(N(C)C)cc1 (stereo not given)	/	/	/	/	13	/	/	/
CCOc1cc2[nH]c(=S)n(C(C)C)c(=O)c2cc1OCC	0	-4	-1	33*	5	-24	36*	-1
N#Cc1c(N2CCSCC2)nsc1-c1ccccc1Cl	1	6	8	27*	12	-20	23	-7
Cn1c(N2CCCCC2)nc2c1c(=O)n(Cc1cccc(Br)c1)c(=O)n2C	-1	-7	2	/	14	-16	/	/
COc1ccc(-c2nc3ccc(Br)cn3c2Cc2cccc(F)c2)cc1OC	/	/	/	36*	/	/	65*	-8
C[C@]12CCC(=O)C[C@@H]1CC[C@@H]1[C@@H]2CC[C@]2(C)[C@@H](O)CC[C@@H]12	/	/	/	5	/	-12	/	/
Cc1cc(C(=O)NN=Cc2cccc([N+](=O)[O-])c2)c(C)o1	/	/	/	/	6	/	/	/
Cc1ccc(NS(=O)(=O)c2ccc(Cl)c(C(=O)Nc3ccccc3-c3nc4ccccc4[nH]3)c2)cc1C	-2	-21	2	26*	14	-2	17	-3
O=C(Nc1ccccc1Cl)c1c(F)c(F)c(F)c(F)c1F	3	0	0	-4	9	-3	/	/
O=[N+]([O-])c1c(NCCCO)cc(N2CCCCCC2)c2nonc12	8	3	-5	-31	7	-17	/	/
O=C(Nc1ccc(Cl)cn1)c1cc2ccccc2o1	2	-4	-2	-4	/	-125	/	/
COC1(NC(=O)c2ccccc2)C(C)=CC(=O)C=C1C	-2	0	-3	-6	-5	-19	/	/
Cc1cc2cc(CNC(=S)NCc3ccccc3)ccc2n1C	-1	-2	1	31*	9	-26	29*	-7
O=C(NC1CCCCN(Cc2cccc(C(F)(F)F)c2)C1=O)c1ccc(COc2ccccc2)cc1 (stereo not given)	/	/	/	26*	/	/	25*	5
CCOC(=O)c1sc(C)c2c1NC(C)(c1cccs1)NC2=O (stereo not given)	9	3	-3	36*	-8	-26	34*	-5
S=c1nc(C2CCCCC2)[nH]c2ccccc12	0	-16	1	32*	17	-15	38*	-6
C[C@@H]1C[C@@H]([C@H](O)CC2CC(=O)NC(=O)C2)C(=O)[C@@H](C)C1	/	/	/	82*	/	45	86*	33*
Cc1ccc(Cn2c(SCC(=O)N3CC(=O)Nc4ccccc43)nc3ccccc3c2=O)cc1	9	-1	4	29*	5	-34	45*	-2
COc1ccc(-c2cnc(SCC(=O)Nc3ccc4c(c3)OCO4)n2Cc2ccco2)cc1	19	6	-1	25*	-1	-9	19	9.3*
Cc1ccc(NC(=O)C2CCCN(S(=O)(=O)c3ccc4[nH]c(=O)ccc4c3)C2)cc1C (stereo not given)	-1	0	0	-6	/	0	/	/
CCN1C(=O)C2C(c3ccc(-c4ccc5c(c4)OCO5)c(OC)c3)N[C@@](CC(C)C)(C(=O)OC)C2C1=O (stereo not given in full)	/	/	/	/	7	/	/	/
O=[N+]([O-])c1ccc(NN=Cc2cccc(O)c2)nc1	/	/	/	-26	17	-141	/	/
O=C(OCC12CC3CC(CC(C3)C1)C2)c1ccc(NCc2cc(O)ccc2O)cc1	/	/	/	25*	/	-23	26*	22*
Fc1cccc2sc(Nc3nc4c(F)cccc4s3)nc12	-2	9	8	37*	/	-29	70*	-5
COC(=O)C1=C(c2cccc(C#N)c2)CC2CCC1N2C(=O)N1CCOCC1 (stereo not given)	/	/	/	/	11	/	/	/
SMILES	RecA intein inh	BJeLR viability	3CLpro inhibitor	PrPC surface inh	Mtb hypoxia inh	PrP UTR inh	PrPC TRFRET cf	LD9 tox
O=C(Nc1ccccc1)c1cc(C2CCCCN2S(=O)(=O)c2ccccc2)on1 (stereo not given)	/	/	/	29*	/	/	15	1
CC(=O)c1cccc(NS(=O)(=O)c2ccc(-c3cnc(C4CC4)o3)cc2)c1	0	31	8	30*	-7	-42	22	19*
CC(=O)c1sc(NC(=O)C(C)(C)C)nc1C	1	-6	3	26*	0	-5	27*	1
CCCc1nc(SCC(=O)NNC(=O)C2CCCCC2)c2ccccc2n1	2	-6	2	41*	0	-23	110*	-3
COc1cc(C(=O)Nc2ccc3c(c2)OCO3)ccc1-n1cnnn1	-4	0	-2	45*	8	5	32*	-1
Cc1cc(C(=O)NN=Cc2cccc(OC(=O)c3ccco3)c2)n[nH]1	/	/	/	/	2	/	/	/
O=C(/C=C/c1ccccc1)c1ccccc1	-1	-3	-4	9	/	-13	/	/
CCCCCCCCCOC(=O)C1N2C(=O)C(NC(=O)COc3ccccc3)C2SC1(C)C (stereo not given)	/	/	/	/	15	/	/	/
CNC(=O)C1CC1C(NC(=O)OCc1ccccc1)c1ccccc1 (stereo not given)	/	/	/	/	20	/	/	/
NC(=NO)c1cccn1Cc1ccccc1[N+](=O)[O-]	/	/	/	/	12	/	/	/
COCCN(C(=O)Cn1nnc2ccccc21)C(C(=O)NC1CCCCC1)c1ccc(OC)cc1OC (stereo not given)	-1	1	4	2	-3	9	/	/
